# Reference: PubChem BioAssay (EPA / NIEHS)
# The source made the active and inactive calls. How the source made its calls: active means hit-call score of the fitted dose curve at least 0.9, where 1 is the maximum; inactive means score below 0.9.
# Biological target: Signal transducer and activator of transcription 3 (Homo sapiens) (UniProt P40763)
# Experiment: ATG_STAT3_CIS: Attagene CIS-FACTORIAL HepG2 Assay for human Signal Transducer and Activator of Transcription 3 (STAT3) (AID 2282963)
# Details: HepG2, Attagene cis-factorial STAT3 reporter transcription; actives raise or lower the signal
# Method: ATG_CIS is a cell-based, multiplexed-readout assay that uses HepG2, a human liver cell line, with measurements taken at 24 hours after chemical dosing in a 24-well plate.ATG_STAT3_CIS is one of 52 assay component(s) measured or calculated from the ATG_CIS assay. It is designed to make measurements of mRNA induction, a form of inducible reporter, as detected with fluorescence intensity signals by Reverse transcription polymerase chain reaction (RT-PCR) and Capillary electrophoresis technology.Data from the assay component ATG_STAT3_CIS was analyzed into 1 assay endpoint. This assay endpoint, ATG_STAT3_CIS, was analyzed with bidirectional fitting relative to DMSO as the negative control and baseline of activity. Using a type of inducible reporter, measures of mRNA for gain or loss-of-signal activity can be used to understand the reporter gene at the transcription factor-level as they relate to the gene STAT3. Furthermore, this assay endpoint can be referred to as a primary readout, because this assay has produced multiple assay endpoints where this one serves a reporter gene function. To generalize the intended target to other relatable targets, this assay endpoint is annotated to the dna binding intended target family, where the subfamily is stat protein.
# Human liver HepG2 cells are transiently transfected with multiple reporter transcription units (MRTUs) in 6-well plates using FuGene 6 reagent (Roche; 3 ml FuGene/1 mg DNA). The MRTU constructs are regulated by a cis-regulating element (promoter). […] A major difference between the CIS and TRANS system is that in CIS activities of endogenous TFs are measured, whereas the TRANS assay evaluates changes in activities of exogenous, chimeric NR-Gal4 proteins. […] At the end of 24 hour incubation, total RNA was isolated using TriZol reagent (Invitrogen). The isolated RNA is then reverse-transcribed using oligo(dT) primer and Mo-MLV reverse transcriptase (Invitrogen) with DNAse I (Ambion) treatment for 30 min. The one-tenth of the produced cDNA was amplified by PCR using Taq DNA polymerase (Invitrogen) and two reporter sequence-specific primers. The PCR products were fluorescently labeled by primer extension with 6-arboxyfluorescein (6-FAM) 5'-labeled reporter sequence-specific primer (2 min at 95 C, 20 s at 68 C and 10 min at 72 C) and these products were digested with 5U of HpaI (New England Biolabs) for 2h at 37 C. The fragments were purified using Qiaquick PCR columns (Qiagen), analyzed on an ABI 3130xL genetic analyzer (Applied Biosystems) with peak positions identified by using a set of X-rhodamine (ROX)-labeled MapMarker1000 molecular weight standards (BioVentures). The raw capillary electrophoresis data was processed using Attagraph software (Attagene).
# Signal transducer and activator of transcription 3 (Homo sapiens), sequence (P40763 whole entry, looked up): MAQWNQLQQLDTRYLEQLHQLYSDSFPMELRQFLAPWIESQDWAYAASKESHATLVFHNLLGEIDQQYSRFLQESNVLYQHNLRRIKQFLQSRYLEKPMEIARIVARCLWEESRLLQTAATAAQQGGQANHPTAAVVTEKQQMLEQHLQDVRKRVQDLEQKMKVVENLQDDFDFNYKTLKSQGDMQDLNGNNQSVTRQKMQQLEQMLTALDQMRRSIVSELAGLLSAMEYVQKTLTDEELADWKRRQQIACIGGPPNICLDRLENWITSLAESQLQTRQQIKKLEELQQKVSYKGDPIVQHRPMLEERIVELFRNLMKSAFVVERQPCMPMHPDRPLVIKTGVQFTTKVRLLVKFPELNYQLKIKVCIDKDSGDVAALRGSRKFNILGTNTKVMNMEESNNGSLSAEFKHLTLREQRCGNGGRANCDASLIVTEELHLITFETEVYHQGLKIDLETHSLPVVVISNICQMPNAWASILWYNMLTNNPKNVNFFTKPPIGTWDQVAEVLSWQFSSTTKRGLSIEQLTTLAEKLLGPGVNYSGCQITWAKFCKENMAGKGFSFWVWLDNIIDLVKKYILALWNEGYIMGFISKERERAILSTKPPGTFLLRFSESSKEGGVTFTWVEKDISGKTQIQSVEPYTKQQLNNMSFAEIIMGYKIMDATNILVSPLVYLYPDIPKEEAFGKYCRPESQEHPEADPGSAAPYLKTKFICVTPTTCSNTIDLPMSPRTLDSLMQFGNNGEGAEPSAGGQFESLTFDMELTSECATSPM
SMILES,outcome,AC50
N#CCCCCC#N,inactive,–
c1ccc2c(c1)CCCC2,inactive,–
N#CCNCC#N,inactive,–
O=C(O)C(Br)Br,inactive,–
CCCCCc1cc(O)cc(O)c1,inactive,–
COC(=O)c1ccccc1S(=O)(=O)NC(=O)Nc1nc(C)cc(C)n1,inactive,–
O=C(O)c1cc[c]([Hg][Cl])cc1,inactive,–
CC1(C)CC(=O)CC(C)(C)N1[O],inactive,–
CCOC(=O)N(C)N=O,inactive,–
CCOP(=O)(OCC)Oc1ccc([N+](=O)[O-])cc1,inactive,–
N#CC(c1ccccc1)c1ccccc1,inactive,–
CC1CCC(=O)O1 (stereo not given),inactive,–
CCCCOC(=O)CCC(=O)OCCCC,inactive,–
Nc1ccccc1,inactive,–
CNC(=O)Oc1cc(C)c(SC)c(C)c1,inactive,–
O=C(CCN1CC1)OCC(CO)(COC(=O)CCN1CC1)COC(=O)CCN1CC1,inactive,–
BrCBr,inactive,–
O=C(NC(=O)c1c(F)cccc1F)Nc1ccc(Oc2ccc(C(F)(F)F)cc2Cl)cc1F,inactive,–
COc1ncc(F)c2nc(S(=O)(=O)Nc3c(F)cccc3F)nn12,inactive,–
N#Cc1cccc(C#N)c1,inactive,–

SMILES,outcome,AC50
Oc1ccc(Cl)cc1,inactive,–
c1cc(OCC2CO2)ccc1Cc1ccc(OCC2CO2)cc1 (stereo not given),–,54.8 µM (active)
c1ccc(P(c2ccccc2)c2ccccc2)cc1,inactive,–
C=C(Cl)Cl,inactive,–
C=CC(=O)OCCCCOC(=O)C=C,inactive,–
C[C@]12CC[C@H]3[C@@H](CC[C@@]45O[C@@H]4C(O)=C(C#N)C[C@]35C)[C@@H]1CC[C@@H]2O,inactive,–
O=C(CCl)c1ccccc1,inactive,–
CCCCCCC1CCOC1=O (stereo not given),inactive,–
O=C1C=CC(=O)C=C1,inactive,–
O=c1[nH]c(Cl)c(Cl)cc1Cl,inactive,–
CCOC(=O)COc1ccc(Cl)cc1Cl,inactive,–
COC(=O)COc1ccc(Cl)cc1Cl,inactive,–
[Cl][Sb]([Cl])[Cl],inactive,–
CNC(=N[N+](=O)[O-])NCC1CCOC1 (stereo not given),inactive,–
O=C1C(Cl)=C(Cl)C(=O)C(Cl)=C1Cl,inactive,–
C=CCc1ccc(OC(=O)Cc2ccccc2)c(OC)c1,inactive,–
Nc1ccc([N+](=O)[O-])cc1N,inactive,–
O=C(O)CCl,inactive,–
CC1OC(C)OC(C)O1 (stereo not given),inactive,–
CC(C)C(=O)Cl,inactive,–
